Among the data in ChEMBL document CHEMBL2218924, “A broad activity screen in support of a chemogenomic map for kinase signalling research and drug discovery” (Biochem J, 2013) are residual activity values, retold here.

In general, residual activity refers to the signal under treatment as a percentage of the control signal.

Experiment [1] concerns the target T1, CDK9/cyclin T1 (Homo sapiens) (UniProt O60563+P50750). The conditions noted are these: at 1 µM.
Experiment [2] deals with T1, CDK9/cyclin T1 (Homo sapiens). As to conditions: at 10 µM.
Experiment [3] deals with T2, Serine/threonine-protein kinase Chk1 (Homo sapiens) (UniProt O14757).
T2 sequence (whole entry): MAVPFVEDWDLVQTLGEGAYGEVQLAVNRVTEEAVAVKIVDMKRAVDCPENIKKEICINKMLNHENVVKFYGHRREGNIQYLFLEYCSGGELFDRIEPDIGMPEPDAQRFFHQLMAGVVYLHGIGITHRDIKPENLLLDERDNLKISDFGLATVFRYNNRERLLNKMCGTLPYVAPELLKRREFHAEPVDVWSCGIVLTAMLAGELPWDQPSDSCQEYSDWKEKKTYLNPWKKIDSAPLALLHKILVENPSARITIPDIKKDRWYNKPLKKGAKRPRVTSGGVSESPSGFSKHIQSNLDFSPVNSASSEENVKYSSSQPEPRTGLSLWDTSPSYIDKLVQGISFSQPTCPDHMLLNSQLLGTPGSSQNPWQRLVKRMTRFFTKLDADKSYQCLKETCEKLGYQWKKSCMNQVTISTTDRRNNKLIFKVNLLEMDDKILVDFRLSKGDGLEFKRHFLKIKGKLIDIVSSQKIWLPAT
The conditions noted are these: at 1 µM.

The target of experiment [4] is Serine/threonine-protein kinase Chk2 (Homo sapiens) (UniProt O96017). As to conditions: at 1 µM.
Experiment [5] shares this target. The conditions noted are these: at 10 µM.
Experiment [6] has as its target Casein kinase I isoform gamma-1 (Homo sapiens) (UniProt Q9HCP0). The conditions noted are these: at 1 µM.
The target is the same in experiment [7]. The conditions noted are these: at 10 µM.
The target in experiment [8] is Casein kinase I isoform delta (Homo sapiens) (UniProt P48730). The conditions noted are these: at 1 µM.
Experiment [9] shares this target. As to conditions: at 10 µM.
Experiment [10] addresses T3, Casein kinase II (Homo sapiens) (UniProt P67870+P68400+P19784). The conditions noted are these: at 1 µM.
Experiment [11] deals with T3, Casein kinase II (Homo sapiens). The conditions noted are these: at 10 µM.
The target in experiment [12] is Casein kinase II subunit alpha' (Homo sapiens) (UniProt P19784). As to conditions: at 10 µM.
The target of experiment [13] is Dual specificity protein kinase CLK3 (Homo sapiens) (UniProt P49761). As to conditions: at 1 µM.
The target is the same in experiment [14]. The conditions noted are these: at 10 µM.
Experiment [15] addresses Tyrosine-protein kinase CSK (Homo sapiens) (UniProt P41240). The conditions noted are these: at 1 µM.
For experiment [16] the target is unchanged. The conditions noted are these: at 10 µM.
Experiment [17] deals with T2, Serine/threonine-protein kinase Chk1 (Homo sapiens). As to conditions: at 10 µM.
The target in experiment [18] is Dual specificity protein kinase CLK2 (Homo sapiens) (UniProt P49760). As to conditions: at 1 µM.
For experiment [19] the target is unchanged. The conditions noted are these: at 10 µM.
In experiment [20] the target is Casein kinase II subunit alpha' (Homo sapiens) (UniProt P19784). The conditions noted are these: at 1 µM.

Dual specificity protein kinase CLK3 (Homo sapiens), sequence (P49761 whole entry, looked up): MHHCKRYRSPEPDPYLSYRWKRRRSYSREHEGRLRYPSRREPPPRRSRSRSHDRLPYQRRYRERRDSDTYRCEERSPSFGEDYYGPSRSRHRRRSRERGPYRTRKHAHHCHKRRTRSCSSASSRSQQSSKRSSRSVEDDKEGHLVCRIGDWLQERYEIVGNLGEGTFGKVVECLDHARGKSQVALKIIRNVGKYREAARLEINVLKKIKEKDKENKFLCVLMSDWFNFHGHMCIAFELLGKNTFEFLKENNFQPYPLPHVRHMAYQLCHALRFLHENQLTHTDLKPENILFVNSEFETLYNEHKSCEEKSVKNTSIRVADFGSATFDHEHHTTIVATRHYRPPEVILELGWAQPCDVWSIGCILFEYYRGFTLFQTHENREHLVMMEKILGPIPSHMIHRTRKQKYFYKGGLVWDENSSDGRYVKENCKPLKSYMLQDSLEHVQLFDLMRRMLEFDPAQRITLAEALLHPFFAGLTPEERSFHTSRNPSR
Casein kinase I isoform gamma-1 (Homo sapiens), sequence (Q9HCP0 whole entry, looked up, canonical isoform): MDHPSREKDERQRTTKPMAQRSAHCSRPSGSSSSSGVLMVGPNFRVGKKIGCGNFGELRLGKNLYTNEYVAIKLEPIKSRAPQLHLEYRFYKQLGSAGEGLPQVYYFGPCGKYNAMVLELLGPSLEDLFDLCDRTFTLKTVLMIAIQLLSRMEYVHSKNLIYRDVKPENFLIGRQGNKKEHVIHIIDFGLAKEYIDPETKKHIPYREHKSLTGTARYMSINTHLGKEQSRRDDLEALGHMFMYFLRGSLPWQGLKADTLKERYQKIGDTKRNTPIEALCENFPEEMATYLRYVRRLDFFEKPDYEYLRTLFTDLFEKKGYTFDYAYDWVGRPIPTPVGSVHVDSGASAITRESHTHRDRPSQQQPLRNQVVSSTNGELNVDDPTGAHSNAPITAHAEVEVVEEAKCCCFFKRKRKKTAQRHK
Tyrosine-protein kinase CSK (Homo sapiens), sequence (P41240 2-450 limits assumed): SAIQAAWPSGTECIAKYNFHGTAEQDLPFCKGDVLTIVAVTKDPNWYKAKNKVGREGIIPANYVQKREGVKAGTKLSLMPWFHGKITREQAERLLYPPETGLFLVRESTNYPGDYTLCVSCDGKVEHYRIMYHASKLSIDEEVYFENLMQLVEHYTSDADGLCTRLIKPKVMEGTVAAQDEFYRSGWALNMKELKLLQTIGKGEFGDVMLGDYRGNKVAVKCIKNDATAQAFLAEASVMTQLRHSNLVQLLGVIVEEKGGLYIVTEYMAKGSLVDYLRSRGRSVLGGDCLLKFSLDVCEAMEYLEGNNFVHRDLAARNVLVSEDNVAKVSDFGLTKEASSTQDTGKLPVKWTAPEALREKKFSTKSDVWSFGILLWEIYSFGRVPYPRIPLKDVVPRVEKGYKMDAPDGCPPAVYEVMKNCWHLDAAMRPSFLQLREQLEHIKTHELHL
Casein kinase II subunit alpha' (Homo sapiens), sequence (P19784 whole entry, looked up): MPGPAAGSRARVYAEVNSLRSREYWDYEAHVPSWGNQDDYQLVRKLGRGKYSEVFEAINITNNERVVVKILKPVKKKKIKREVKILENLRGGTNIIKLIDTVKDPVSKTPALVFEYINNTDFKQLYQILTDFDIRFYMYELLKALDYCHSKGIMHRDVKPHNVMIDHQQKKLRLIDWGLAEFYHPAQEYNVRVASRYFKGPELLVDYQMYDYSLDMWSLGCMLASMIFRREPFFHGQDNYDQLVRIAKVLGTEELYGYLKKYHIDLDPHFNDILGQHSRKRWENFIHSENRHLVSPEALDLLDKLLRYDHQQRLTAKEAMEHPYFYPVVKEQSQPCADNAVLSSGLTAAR
T3 sequence (P19784 whole entry, looked up): as above
T3 sequence (P67870 whole entry, looked up): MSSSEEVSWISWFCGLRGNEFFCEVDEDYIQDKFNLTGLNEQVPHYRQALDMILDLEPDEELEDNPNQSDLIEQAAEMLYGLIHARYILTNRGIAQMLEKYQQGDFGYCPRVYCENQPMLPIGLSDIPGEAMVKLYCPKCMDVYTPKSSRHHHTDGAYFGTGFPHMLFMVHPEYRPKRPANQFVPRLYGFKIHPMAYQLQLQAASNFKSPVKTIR
T3 sequence (P68400 whole entry, looked up): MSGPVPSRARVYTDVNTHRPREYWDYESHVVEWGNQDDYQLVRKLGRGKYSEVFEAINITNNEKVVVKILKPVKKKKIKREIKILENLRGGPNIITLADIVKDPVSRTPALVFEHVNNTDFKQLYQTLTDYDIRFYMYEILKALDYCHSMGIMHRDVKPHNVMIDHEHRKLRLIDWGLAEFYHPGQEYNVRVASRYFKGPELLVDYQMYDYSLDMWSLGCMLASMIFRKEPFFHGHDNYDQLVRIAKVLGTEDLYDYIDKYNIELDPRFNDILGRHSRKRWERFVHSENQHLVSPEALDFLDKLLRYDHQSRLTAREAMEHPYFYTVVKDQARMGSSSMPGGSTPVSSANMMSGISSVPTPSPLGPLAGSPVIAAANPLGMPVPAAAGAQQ
Dual specificity protein kinase CLK2 (Homo sapiens), sequence (P49760 whole entry, looked up): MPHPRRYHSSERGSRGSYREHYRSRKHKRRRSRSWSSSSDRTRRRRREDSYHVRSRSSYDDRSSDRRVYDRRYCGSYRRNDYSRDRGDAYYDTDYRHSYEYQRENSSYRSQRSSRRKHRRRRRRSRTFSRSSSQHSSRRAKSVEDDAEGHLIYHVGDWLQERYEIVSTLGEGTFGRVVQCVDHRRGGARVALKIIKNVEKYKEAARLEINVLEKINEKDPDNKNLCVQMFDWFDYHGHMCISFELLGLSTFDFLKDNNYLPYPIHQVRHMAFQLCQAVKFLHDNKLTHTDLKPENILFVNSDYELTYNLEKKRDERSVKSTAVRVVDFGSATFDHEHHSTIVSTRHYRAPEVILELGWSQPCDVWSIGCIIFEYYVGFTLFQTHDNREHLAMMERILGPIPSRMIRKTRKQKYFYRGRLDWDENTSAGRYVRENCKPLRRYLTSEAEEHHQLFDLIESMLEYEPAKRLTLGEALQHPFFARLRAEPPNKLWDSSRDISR
Serine/threonine-protein kinase Chk2 (Homo sapiens), sequence (O96017 whole entry): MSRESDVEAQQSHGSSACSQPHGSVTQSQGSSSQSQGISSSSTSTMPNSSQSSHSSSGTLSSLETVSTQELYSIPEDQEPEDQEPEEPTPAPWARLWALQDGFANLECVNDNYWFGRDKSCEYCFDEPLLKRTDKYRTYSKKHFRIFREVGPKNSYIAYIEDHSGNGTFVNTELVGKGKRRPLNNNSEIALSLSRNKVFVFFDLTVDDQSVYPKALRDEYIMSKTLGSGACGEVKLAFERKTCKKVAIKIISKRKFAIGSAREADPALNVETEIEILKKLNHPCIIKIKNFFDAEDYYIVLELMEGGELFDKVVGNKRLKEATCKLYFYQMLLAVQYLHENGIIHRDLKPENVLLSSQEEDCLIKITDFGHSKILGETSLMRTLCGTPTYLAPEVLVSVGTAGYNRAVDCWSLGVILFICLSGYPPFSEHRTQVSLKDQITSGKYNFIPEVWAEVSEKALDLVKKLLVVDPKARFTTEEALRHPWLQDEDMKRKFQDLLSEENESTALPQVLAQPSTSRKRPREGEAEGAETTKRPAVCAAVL
Casein kinase I isoform delta (Homo sapiens), sequence (P48730 whole entry, looked up, canonical isoform): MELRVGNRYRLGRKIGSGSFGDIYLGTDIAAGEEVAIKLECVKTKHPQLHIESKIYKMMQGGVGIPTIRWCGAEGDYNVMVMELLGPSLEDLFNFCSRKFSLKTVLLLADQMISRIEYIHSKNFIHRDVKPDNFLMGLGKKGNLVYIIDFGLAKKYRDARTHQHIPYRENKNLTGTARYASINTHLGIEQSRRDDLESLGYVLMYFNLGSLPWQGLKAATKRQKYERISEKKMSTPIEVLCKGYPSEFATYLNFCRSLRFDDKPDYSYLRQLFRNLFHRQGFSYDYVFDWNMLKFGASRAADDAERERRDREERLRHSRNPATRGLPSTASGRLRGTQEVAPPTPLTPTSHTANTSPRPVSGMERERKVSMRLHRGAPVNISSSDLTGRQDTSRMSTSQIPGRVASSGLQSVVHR

On to `COc1cc2nccc(Oc3ccc(NC(=S)NC(=O)c4ccccc4C)cc3)c2cc1OC`, for which the residual activity in [1] is 92%; in experiment [2] it was 89%; in experiment [3], 83%; in [4], 48%; in experiment [5] it was 23%; in experiment [6], 91%. Besides, the residual activity in [7] stood at 63%; in experiment [8], 85%; in [9], 62%; in [10], 83%; in [11], 100%; in experiment [12] it was 91%. Further, the residual activity in experiment [13] is 66%; in experiment [14] it was 46%; in experiment [15], 96%; in experiment [16] it was 69%.

As for `Nc1n[nH]c2nc3ccccc3nc12`, the residual activity in experiment [1] turned out to be 59%; in experiment [2] it was 36%; in [3], 90%; in experiment [17], 79%; in experiment [4] it was 82%; in experiment [5] it was 61%. Also, the residual activity was 79% in experiment [6]; 69% in [7]; 75% in experiment [8]; 34% in experiment [9]; 85% in experiment [10]; 62% in experiment [11]. Also, the residual activity in experiment [18] is 84%; in experiment [19], 52%; in experiment [13], 88%; in [14] it was 71%.

Take `O=C(c1cc2cc(O)ccc2[nH]1)c1cc2cc(O)ccc2[nH]1`: the residual activity in experiment [1] came out at 26%; in [2], 4%; in experiment [3], 76%; in [17], 47%; in [4], 60%; in [5], 22%. The residual activity in experiment [6] turned out to be 50%; in experiment [7], 10%; in experiment [8], 74%; in [9], 37%; in experiment [12] it was 72%; in experiment [18] it was 32%. Moreover, the residual activity in experiment [19] turned out to be 5%; in experiment [13] it was 69%; in experiment [14], 4%.

Regarding `NC(=O)Nc1sc(-c2ccc(F)cc2)cc1C(N)=O`, the residual activity in experiment [1] was determined as 89%; in experiment [2], 42%; in experiment [3], 37%; in experiment [17], 7%; in experiment [4], 34%; in experiment [5] it was 4%. Also, the residual activity in [6] was 104%; in experiment [7], 71%; in [8], 71%; in experiment [9], 31%; in [10] it was 68%; in [11], 34%. Moreover, the residual activity in experiment [20] came out at 78%; in experiment [12], 18%; in experiment [18], 105%; in experiment [19], 46%; in experiment [15] it was 92%; in experiment [16] it was 56%.

For the molecule `COc1cc2c(cc1OC)-c1n[nH]c(Nc3cccc(F)c3)c1C2`, the residual activity in experiment [1] stood at 99%; in experiment [2], 50%; in experiment [3], 72%; in experiment [17], 75%; in [4], 82%; in [5] it was 70%. Also, the residual activity in experiment [7] was 73%; in experiment [8], 76%; in [9], 39%; in [10] it was 82%; in experiment [11], 106%; in experiment [18] it was 108%. Also, the residual activity was found to be 68% in experiment [19]; 59% in experiment [13]; 48% in [14]; 80% in [15]; 29% in experiment [16].

As to `O=S(=O)(NCCNC/C=C/c1ccc(Br)cc1)c1cccc2cnccc12`, the residual activity in experiment [1] is 72%; in experiment [2], 41%; in [3], 81%; in experiment [17] it was 44%; in [4] it was 81%; in experiment [5], 27%. Moreover, the residual activity in [19] came out at 68%; in experiment [13], 79%; in experiment [15], 100%.

Take `O=C1Nc2ccc(Cl)cc2/C1=C/c1cc(Cl)c(O)c(Cl)c1`: the residual activity in experiment [1] came out at 90%; in [2], 69%; in experiment [3] it was 75%; in experiment [17], 64%; in experiment [4] it was 76%; in [5], 25%. For the same molecule, the residual activity in experiment [6] came out at 89%; in [7] it was 75%; in experiment [8], 77%; in experiment [9], 35%; in experiment [10], 41%; in experiment [11] it was 4%. For the same molecule, the residual activity worked out at 92% in experiment [20]; 32% in experiment [12]; 84% in experiment [18]; 45% in experiment [19]; 70% in [13]; 29% in [14]. The residual activity in [15] came to 96%.

In the case of `O=C1C(Cl)=C(N2C(=O)CCC2=O)C(=O)c2ccccc21`, the residual activity is 86% in experiment [1]; 87% in [2]; 94% in experiment [3]; 87% in [17]; 88% in [4]; 84% in [5]. Also, the residual activity turned out to be 91% in experiment [8]; 85% in [9]; 99% in [10]; 100% in experiment [11]; 100% in [20]; 98% in [12]. Moreover, the residual activity was 102% in [18], 80% in experiment [19], 89% in experiment [13] and 79% in experiment [14].

Consider `O=C1NC(=O)C(c2cn(CCCn3ccnc3)c3ccccc23)=C1Nc1ccccc1`, for which the residual activity is 14% in experiment [1]; 3% in experiment [2]; 75% in [3]; 37% in experiment [17]; 75% in experiment [9]; 8% in [18]. Further, the residual activity in [19] is 2%; in [13] it was 55%; in [14], 36%; in experiment [15], 107%; in experiment [16], 78%.

As to `NCCNc1ncc(C(N)=O)c(Nc2cccc(C(F)(F)F)c2)n1`, the residual activity amounted to 73% in [1]; 21% in [2]; 66% in experiment [3]; 27% in [17]; 15% in experiment [4]; 2% in experiment [5]. Besides, the residual activity in experiment [8] was 79%; in experiment [9] it was 58%; in [13], 82%; in experiment [14], 63%.

As for `O=C1NC(=O)C(c2c[nH]c3ccccc23)=C1c1c[nH]c2ccccc12`, the residual activity was determined as 36% in [1]; 5% in experiment [2]; 53% in experiment [17]; 73% in experiment [4]; 25% in experiment [5]; 56% in experiment [9]. The residual activity in [20] worked out at 118%; in [18], 27%; in [19], 5%; in experiment [13], 60%; in experiment [14], 29%.

In the case of `O=C1NC(=O)c2c1c1c3ccccc3[nH]c1n1cncc21`, the residual activity in [1] was 70%; in experiment [2], 59%; in experiment [3], 18%; in [17] it was 14%; in experiment [4], 23%; in experiment [5], 8%. Moreover, the residual activity in experiment [6] was found to be 58%; in experiment [7], 40%; in experiment [8] it was 15%; in experiment [9] it was 9%; in [10] it was 60%; in experiment [11], 21%. Also, the residual activity in experiment [20] was determined as 81%; in experiment [12], 21%; in [18], 51%; in [19], 46%; in experiment [13], 70%; in experiment [14], 53%. The residual activity stood at 97% in experiment [15] and 58% in [16].

Take `O=c1cc(N2CCOCC2)oc2c1ccc1ccccc12`: the residual activity in [1] came to 95%; in experiment [2] it was 70%; in experiment [3], 90%; in experiment [17], 93%; in [4], 111%; in [5], 93%. Besides, the residual activity in experiment [6] was 100%; in experiment [7], 94%; in experiment [8], 98%; in experiment [9], 86%; in experiment [10] it was 18%; in experiment [11] it was -1%. Besides, the residual activity in experiment [20] was found to be 56%; in experiment [12], 5%; in experiment [18], 98%; in experiment [19], 45%; in [13], 91%; in [15], 103%.

On to `CN(C)S(=O)(=O)c1ccc2c(c1)/C(=C/c1cc3c([nH]1)CCCC3)C(=O)N2`, for which the residual activity in [1] was found to be 92%; in experiment [2], 93%; in experiment [3], 77%; in [17] it was 73%; in experiment [4], 35%; in [8], 92%. The residual activity in experiment [9] worked out at 71%; in experiment [10], 95%; in experiment [11] it was 100%; in experiment [12], 94%; in experiment [18], 69%; in [19], 71%. Moreover, the residual activity in [13] turned out to be 39%; in experiment [14] it was 28%.

Consider `CC(C)(C)n1nc(Cc2cccc3ccccc23)c2c(N)ncnc21`, for which the residual activity in [1] was found to be 101%; in experiment [2], 65%; in experiment [3], 86%; in experiment [17], 102%; in [4], 96%; in experiment [5], 48%. The residual activity in [8] came to 40%; in experiment [9] it was 3%; in experiment [20] it was 118%; in [12], 72%; in [18], 94%; in experiment [19] it was 42%. Besides, the residual activity came out at 95% in experiment [13], 32% in experiment [14], 82% in experiment [15] and 20% in experiment [16].

As to `Cn1sc(=O)n(Cc2ccccc2)c1=O`, the residual activity was 93% in [1]; 79% in [2]; 88% in experiment [3]; 90% in [17]; 71% in experiment [4]; 67% in [5]. The residual activity in [6] is 96%; in experiment [7], 89%; in [8], 81%; in [9] it was 84%; in experiment [10], 85%; in experiment [11] it was 90%. The residual activity in [13] turned out to be 64%; in [14], 74%; in [15], 92%; in experiment [16] it was 90%.
